# Experimental data published in the supplement of paper PMC12636033.
# ± gives the standard deviation of the averaged measurements. Over roughly 33,000 sequences, “E-score (rank enrichment, -0.5 to 0.5)” has its median near -0.0075; the highest 2% begin near 0.23. The full list was thinned out, with the highest values kept by preference.
# Test system: WT Max(13-93) synthetic (M65Nle)
# Test: PBM 8-mer E-score (E-score (rank enrichment, -0.5 to 0.5)); higher = stronger preferential binding
# Description: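 Protein binding microarray (universal PBM chip covering all 10-mers in fixed probe flanks) with chemically synthesized human Max(13-93) bHLH-LZ analogs (not full-length Max) bearing noncanonical residues (hArg, Tha, Aib, Nle at 65) and aromatic Cys staples. Read-out per 8-mer (and its reverse complement): E-score (rank-based enrichment, -0.5 to 0.5) and Z-score of median probe intensity.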
row,Sequence,PBM 8-mer E-score
1,CATGTTGC,0.12965 ± 2.8e-05
2,CCGTGTTA,0.145 ± 0.056
3,ATATAACA,0.237 ± 0.052
4,CGTAGGCA,-0.0828 ± 0.077
5,CTGCTGTA,-0.271 ± 0.066
6,CCGGCCAC,-0.164 ± 0.0042
7,GCCATACA,0.0396 ± 0.039
8,CACGAGAA,0.12 ± 0.075
9,CGCGGGGA,-0.172 ± 0.12
10,ACTATTAA,0.133 ± 0.0048
11,ACCCCCCG,-0.2 ± 0.1
12,TATGTGAA,0.254 ± 0.13
13,GCTCCTTA,-0.0526 ± 0.048
14,ACATCCGA,-0.16 ± 0.072
15,AGTTTCAA,-0.0849 ± 0.1
16,AGCACAGC,-0.163 ± 0.16
17,ACGCGTGC,0.244 ± 0.02
18,GTAACACA,0.238 ± 0.024
19,ATGAATGG,0.311 ± 0.023
20,CTCATGTA,0.138 ± 0.03
21,GGACATTA,0.0724 ± 0.14
22,TGTTTAAA,0.252 ± 0.09

row,Sequence,PBM 8-mer E-score
1,CAACATGG,0.171 ± 0.018
2,CGTCGGGA,-0.106 ± 0.096
3,ATACTCCC,0.0233 ± 0.061
4,ACGTCGAC,0.0127 ± 0.076
5,TCACACGA,0.0202 ± 0.039
6,GTTGATTA,0.2352 ± 0.0022
7,TGTAGAAA,0.284 ± 0.026
8,AAGATACT,0.0763 ± 0.011
9,ACATGTGA,0.389 ± 0.00049
10,ATCCGTAG,-0.21 ± 0.046
11,GCATGCAC,0.277 ± 0.0097
12,TCCGGACA,-0.0731 ± 0.033
13,AATGTGGC,0.0312 ± 0.0053
14,AGTTCCTA,-0.0137 ± 0.1
15,AGTAACAT,0.165 ± 0.019
16,AGAATAAA,0.262 ± 0.034
17,AATGCAAT,0.237 ± 0.029
18,CGCATTAA,-0.00629 ± 0.02
19,TCGCATCA,0.046 ± 0.015
20,AAGGTCGG,-0.014 ± 0.081
21,ACTAGGCA,-0.0155 ± 0.066
22,GGTAAAAA,-0.00424 ± 0.074

row,Sequence,PBM 8-mer E-score
1,ACTAGGTA,0.102 ± 0.04
2,AAAGTTAG,0.127 ± 0.044
3,TCTCGGAA,-0.232 ± 0.095
4,CGTAAGCC,0.0338 ± 0.0056
5,CATCAAAA,0.0623 ± 0.033
6,CATCTCTA,-0.0266 ± 0.00032
7,AATGCTAG,-0.0447 ± 0.064
8,AATGGAAG,0.0617 ± 0.11
9,GCCGATAA,0.032 ± 0.051
10,ATGTTCAC,-0.109 ± 0.027
11,CTATCATA,0.1619 ± 0.00089
12,CCACGCGC,0.152 ± 0.035
13,ATTGTGCC,0.174 ± 0.071
14,AGGACGGC,-0.0864 ± 0.17
15,GGTTTGAA,0.145 ± 0.0079
16,GCACGACA,-0.0608 ± 0.098
17,CGCACAGA,-0.00527 ± 0.17
18,AATACCAC,0.232 ± 0.0071
19,CGTAGCGC,-0.0505 ± 0.038
20,CGAATCTA,-0.0418 ± 0.067
21,ATGTGCAA,0.203 ± 0.06
22,CCGGCGTA,-0.17 ± 0.049

row,Sequence,PBM 8-mer E-score
1,TTATTGAA,0.254 ± 0.0091
2,AAAAATAC,0.2 ± 0.033
3,CCTGTTGC,0.0294 ± 0.077
4,CGTTACTA,0.108 ± 0.1
5,CCTACTGA,0.0748 ± 0.039
6,CGCATGCA,0.175 ± 0.029
7,CACATAAA,0.106 ± 0.099
8,ATATTAGG,0.244 ± 0.036
9,GGTTTAAA,0.233 ± 0.043
10,AATAATTC,0.0855 ± 0.084
11,CATGTTTC,0.192 ± 0.017
12,AACGAGAA,0.242 ± 0.073
13,GAAGTAAC,0.0916 ± 0.087
14,CATGCACA,0.353 ± 0.0061
15,GCTTTTTA,0.237 ± 0.16
16,ACGGGATG,-0.083 ± 0.16
17,CCATGTTC,-0.00628 ± 0.14
18,GAGTCCCA,-0.0366 ± 0.0061
19,TCAAACCA,0.172 ± 0.063
20,ATCGTCTG,-0.0768 ± 0.04
21,AGATGTTC,-0.10933 ± 4.9e-05
22,CGCCGTTC,-0.101 ± 0.024
